A selection: hits, their analogues and other compounds. The true share with any hit is near 4.6%.
D1 ag – human D1 receptor agonism; P21728; AID 504660; activation, % at 2 µM; HEK293 T-REx D1 cells, calcium flux, agonist mode; 1% of 360,000 active
Target sequence (P21728 whole entry, looked up): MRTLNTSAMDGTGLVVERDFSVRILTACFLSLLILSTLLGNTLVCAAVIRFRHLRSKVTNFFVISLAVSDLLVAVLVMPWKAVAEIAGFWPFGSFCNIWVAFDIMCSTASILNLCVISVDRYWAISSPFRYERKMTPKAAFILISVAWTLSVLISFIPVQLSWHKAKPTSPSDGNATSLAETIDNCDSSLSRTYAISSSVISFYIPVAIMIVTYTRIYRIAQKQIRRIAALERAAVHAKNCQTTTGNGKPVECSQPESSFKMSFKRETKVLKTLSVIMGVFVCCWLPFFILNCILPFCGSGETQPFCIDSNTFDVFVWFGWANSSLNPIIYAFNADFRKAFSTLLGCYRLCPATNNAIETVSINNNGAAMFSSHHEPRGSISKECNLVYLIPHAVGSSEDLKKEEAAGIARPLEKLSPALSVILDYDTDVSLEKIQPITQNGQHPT
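Agonism was scored from calcium flux recorded over 180 s (1 read/s) after pintool compound addition, following a 10-cycle baseline. Cells were inducible force-coupled HEK293 TREx D1, plated overnight at 30 C and loaded with no-wash calcium dye.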
D1 antagonist – blocks dopamine activation of the human D1 receptor | 3.2% of 360,000 active | HEK293 TREx D1 cells, calcium flux, dopamine EC80; active compounds read low | P21728 | activity change, negative = inhibition, % at 10 µM; in the data active = activity change below about -30%
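Cells carrying a force-coupled, tetracycline-inducible human D1 receptor report calcium flux. Each well gets a 10 s baseline, compound with 180 s monitoring, then an EC80 dopamine stimulus with a second 180 s kinetic read.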
D1 potentiator – enhances dopamine response at the human D1 receptor | P21728 | HEK293 TREx D1 cells, calcium flux, dopamine EC20 potentiation | potentiation, % at 10 µM | 0.036% of 360,000 active; in the data active = potentiation above about 30%
TRHR ag – activates the human TRH receptor; P34981; activation, % at 2 µM; AID 493084; TRHR cells, calcium flux fluo-8, FDSS agonist mode; 0.18% of 360,000 active
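Read-out: compound-evoked intracellular calcium rise in TRHR cells, fluo-8 dye, kinetic FDSS fluorescence at 1 s/cycle following a 10-cycle baseline. Cells cultured overnight before dye loading (30 min–1.5 h, RT).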
TRHR PAM – allosteric enhancers of human TRH receptor; 0.66% of 360,000 active; P34981; TRHR cells, fluo-8 calcium fluorescence, EC20 TRH enhancement; enhancement, % at 2 µM; in the data active = enhancement above about 30%
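TRHR-expressing cells loaded with fluo-8 calcium dye were read kinetically (ex 480/em 530) during compound addition, then stimulated with an EC20 of TRH (10 nM final). Enhancement of the Gq-mediated intracellular calcium response was scored.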
Epigenetic derep – regulators of epigenetic silencing causing reporter derepression in mouse cells; murine LDR cells, GFP reporter derepression, 30 h; Potency, µM (titrated, usually from 53.9 µM), most hits filed as activators; 0.2% of 280,000 active; AID 1865; active = well fitted activation curve with a large enough effect; inconclusive = small, poorly fitted or top-dose-only effect; also: nearly all actives have a fitted effect of over 60% in size
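Murine LDR cells carrying a silenced, genomically integrated CMV-driven GFP reporter were exposed to compound for 30 hours at 37 C. After PBS washes, GFP-positive cells (20–120 um objects) were counted by laser-scanning microplate cytometry.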
Large screens that a line does not name were inactive. Rule as the data show it, unless noted: active = activation above about 30%; inactive = the rest.

CCC(C)(C)C1CCc2c(sc(NC(=O)C3c4ccccc4Oc4ccccc43)c2C(N)=O)C1 (centres undefined)	TRHR PAM 43
CCOC(=O)c1c(C)oc2nc(C)nc(NCc3ccc(Cl)cc3)c12	none
Cn1c(Oc2ccccc2)nc2c1c(=O)n(Cc1ccc(Cl)cc1Cl)c(=O)n2C	none
CC(C)(C)OC(=O)CN1C(=O)S/C(=C\c2ccc(-c3cccc(C(=O)O)c3)o2)C1=O	none (no result: Epigenetic derep)
CC1Cc2c(COc3ccccc3)nc3c(c2CO1)CN(CCOc1ccccc1)CC3 (centres undefined)	none (no result: D1 ag, D1 antagonist, D1 potentiator, TRHR ag, TRHR PAM)
O=C1CSC(=S)N1c1cccc(Br)c1	D1 antagonist -83 (no result: Epigenetic derep)
CC1=CC(=C(C#N)C#N)c2ccccc2N1C	none
O=C(CSc1ncnc2c1oc1ccccc12)Nc1nc2ccccc2s1	D1 antagonist -48
Cc1cc(C(=O)N/N=C/c2ccccn2)n[nH]1	D1 antagonist -48
NC(=O)Nc1ccc(C(=O)N2CCN(S(=O)(=O)Cc3ccccc3)CC2)cc1	none (no result: D1 potentiator, Epigenetic derep)
Cc1nc2ccc([N+](=O)[O-])cc2c(=O)n1Cc1ccccc1Br	D1 antagonist -43 (no result: Epigenetic derep)
CCOC(=O)CCN(c1ccccc1)S(=O)(=O)c1cc(-c2cc(C)no2)ccc1C	none
O=C(COC(=O)C12CC3CC(CC(Cl)(C3)C1)C2)NCc1ccco1	none (no result: Epigenetic derep)
COc1ccc(OC)c(-c2cc(C(=O)N3CCOCC3)no2)c1	TRHR PAM 37 (no result: Epigenetic derep)
Cc1cc(C)cc(NC(=O)Nc2ccc3c(c2)N(C)C(=O)CS3)c1	none (no result: D1 potentiator)
N=c1n(CC(=O)c2ccc(Br)cc2)c2ccccc2n1Cc1ccccc1	none (no result: D1 antagonist, Epigenetic derep)
O=C(Cc1ccc(-c2ccccc2)cc1)NCCS(=O)(=O)N1CCN(c2ccccc2F)CC1	none
O=C(c1nc2n(n1)C(c1ccc(Cl)cc1)C=C(c1ccccc1)N2)N1CCOCC1 (centres undefined)	TRHR ag 33
CN1CCN(/N=C/c2ccc(Br)cc2)CC1	D1 antagonist -33
CN1CCN(CCc2ccc(Cl)c(Cl)c2)CC1	none (no result: D1 ag, D1 antagonist, D1 potentiator, TRHR ag, TRHR PAM)
Cc1cc(C)c(S(=O)(=O)OC[C@H]2C=CC[C@@H](CCC[C@H]3O[C@H](C(=O)OC(C)C)CC[C@@H]3C)O2)c(C)c1	none (no result: D1 ag, D1 antagonist, D1 potentiator, TRHR ag, TRHR PAM)
O=[N+]([O-])c1c(NCCO)cc(N2CCCCCC2)c2nonc12	D1 antagonist -43 (no result: Epigenetic derep)
Cc1nc2ccc([N+](=O)[O-])cc2c(=O)n1Cc1ccc([N+](=O)[O-])cc1	D1 antagonist -62 (no result: Epigenetic derep)
O=[N+]([O-])c1cccc(-c2nc(-c3cccs3)c(-c3cccs3)[nH]2)c1	D1 antagonist -35.6
CCOc1ccc(OCCC(=O)OCC(=O)N2CCN(S(=O)(=O)c3ccc(Cl)cc3)CC2)cc1	D1 antagonist -32 (no result: Epigenetic derep)
Cc1ccc(NC(=O)CSc2nc(C)c(Cc3ccccc3)c(=O)[nH]2)cc1C	none
CN(CC(=O)Nc1ccc(Cl)cc1)C(=O)c1cccc(S(=O)(=O)N2CCN(Cc3ccccc3)CC2)c1	D1 antagonist -31 (no result: Epigenetic derep)
CCOC(=O)c1cnc2ccc(Cl)cc2c1Nc1ccc(OCC)cc1	D1 antagonist -58
Cc1cc(C)c(NC(=O)Cn2c(=O)n(CCCCC(=O)NCc3ccccc3Cl)c(=O)c3ccccc32)c(C)c1	none
CCc1nnc(NC(=O)C2Cc3ccccc3CN2S(=O)(=O)c2cccs2)s1 (centres undefined)	TRHR PAM 32
CCOC(=O)c1sc(NC(=O)c2ccccc2)cc1C	D1 ag 42.4
S=C(NCc1ccc(Cl)cc1Cl)NC1CCCCC1	D1 ag 30.4, D1 antagonist -32.7
Cc1nc2ccc(NS(=O)(=O)c3ccc4c(c3)OCCO4)cc2s1	D1 antagonist -31
Cc1cc(NC(=O)CCc2ccc(C)o2)no1	D1 antagonist -42
O=C(CSc1nnc(CNc2ccc(Cl)cc2)n1Cc1ccccc1)NCc1ccco1	D1 antagonist -32
CC(C)N(Cc1nc(-c2ccccc2)no1)C(=O)CN1C(=O)c2ccccc2C1=O	none
COc1cc(Cl)c(C)cc1NC(=O)C(OC(=O)CNC(=O)c1ccccc1)c1ccccc1 (centres undefined)	none (no result: Epigenetic derep)
Cc1nc(SCCOc2ccccc2)[nH]c(=O)c1Cc1ccccc1	none
O=C(Nc1cccc(-c2nc3ccccc3[nH]2)c1)c1c(F)cccc1F	none
O=C(CSC1=Nc2ccccc2N=C(c2ccc(F)cc2)C1)Nc1cccc(C(F)(F)F)c1	none
Cc1ccc(N2CC(NC(=O)c3ccc(S(=O)(=O)N4CCCC4)cc3)CC2=O)cc1C (centres undefined)	none (no result: D1 antagonist)
Nc1nc(COc2ccc(F)cc2Cl)nc(N2CCCCC2)n1	D1 antagonist -30.7
O=C(NCc1ccc(F)cc1Cl)C1CCN(S(=O)(=O)N2CCCCC2)CC1	D1 ag 50 (no result: Epigenetic derep)
Cn1c(=O)c2c(-c3ccccc3Cl)n(-c3cc(Cl)ccc3O)cc2n(C)c1=O	D1 ag 43.0
CCN1C(=O)c2ccccc2Sc2ccc(NC(=O)c3cccc(C)c3)cc21	none
CCOc1ccc(NC(=O)CC2C(=O)N(c3ccccc3)C(=O)N2Cc2ccc3c(c2)OCO3)cc1 (centres undefined)	D1 antagonist -51
Cc1ccccc1-n1c(CSC(=N)N)nc2ccccc2c1=O	D1 antagonist -41.5
CCOc1cc(C)c(Cl)cc1S(=O)(=O)N1CCCC1	none
O=C(CNc1ccccc1)N/N=C/c1cc([N+](=O)[O-])ccc1N1CCCC1	D1 antagonist -30.6
COc1cc(OC)c2c(-c3ccccc3)cc(=O)oc2c1C(CCN1CCCCC1)c1ccc2c(c1)OCO2 (centres undefined)	none
S=C(NCCc1ccccc1)Nc1ccc(Cl)cc1Cl	D1 antagonist -33
Cc1ccc(NC(=O)Cn2c(=O)n(CC3CCCO3)c(=O)c3ccccc32)cc1 (centres undefined)	none
CCCCCn1c(-c2ccc(OC)c(OC)c2)nc2ccccc21	D1 ag 57, D1 antagonist -47
CS(=O)(=O)c1ccc2nc(NC(=O)c3ccc(=O)[nH]c3)sc2c1	none
CCC/C=C(\CCC)C(NC(=O)Oc1ccc(F)cc1)c1ccc(C(=O)OC)cc1 (centres undefined)	none (no result: D1 ag, D1 antagonist, D1 potentiator, TRHR ag, TRHR PAM)
Cc1ccc(S(=O)(=O)N2CCCC(c3nc4c(nnn4Cc4ccc(OC(F)(F)F)cc4)c(=O)[nH]3)C2)cc1 (centres undefined)	none
CCOC(=O)c1sc2ccccc2c1OC(=O)c1ccccc1	none
Cc1cc(C)cc(-n2c(C)cc(/C=N\NC(=O)COc3cccc4cccnc34)c2C)c1	D1 ag 45
CCCCN(C(=O)c1cccc(C)c1)c1c(N)n(CCC)c(=O)[nH]c1=O	TRHR PAM 41 (no result: Epigenetic derep)
CC(=O)N1CCCc2ccc(NS(=O)(=O)c3ccc(C)cc3)cc21	none (no result: Epigenetic derep)
COc1ccc2c(c1)CC(C(=O)NCCN1CCN(c3cccc(Cl)c3)CC1)CO2 (centres undefined)	D1 antagonist -47
Cn1c(C(=O)NCc2cccc(F)c2)cc2cc(S(=O)(=O)N3CCCCC3)ccc21	D1 antagonist -54
Cc1cc2nc(CSc3ccccc3)cc(=O)n2[nH]1	D1 antagonist -32.9
